Only some compounds are listed: those with a hit (about 1% of all), similar ones and a draw of the others.
IP6K1 inhibitor: blocks human inositol hexakisphosphate kinase 1. IP6K1 kinase, ADP-Glo luminescence, 2 h; stronger effect = lower value. 0.81% of 140,000 active. activity change, % (series mostly up to about 58 µM). AID 1645851. Q92551; in the data active means activity change below about -25%
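ADP-Glo luminescence measures ADP made by human IP6K1 during a 2 h RT reaction with ATP/IP6 (mix at 1.3 mM/130 uM); top library doses 57.5 and 19.1 uM final.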
SNCA viab count: cell viability loss counter-screen. HEK-293-SNCA-luc viability, GF-AFC fluorescence, 24 h. Potency, µM (top dose mostly 57.1 µM), without a hit: at the top dose activity change, negative = cytotoxicity, hits mostly cytotoxic. 0.12% of 150,000 active;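 further: potency means the concentration at half of the fitted maximal effect; 0% = DMSO-treated cells and -100% = medium-only wells without cells; nearly all actives have a fitted effect of over 30% in size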
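Cytotoxicity counterscreen: after 24 h compound treatment of genome-edited SNCA-luciferase HEK-293 cells, live-cell protease substrate GF-AFC read by fluorescence after 30 min; activity scaled between DMSO (0%) and medium-only (-100%), curves Hill-fitted.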
GPT2 inhibitor: inhibitors of human GPT2 alanine aminotransferase; Q8TD30; Recombinant GPT2, coupled pyruvate oxidase/HRP Amplex Red fluorescence; Potency, µM (titrated, usually from 57.7 µM), inactives show at the top dose activity change, negative = inhibition, most hits filed as inhibitors; AID 1671188; 0.25% of 100,000 active; further: potency means the concentration at half of the fitted maximal effect; nearly all actives have a fitted effect of over 60% in size
Target sequence (Q8TD30 whole entry, looked up): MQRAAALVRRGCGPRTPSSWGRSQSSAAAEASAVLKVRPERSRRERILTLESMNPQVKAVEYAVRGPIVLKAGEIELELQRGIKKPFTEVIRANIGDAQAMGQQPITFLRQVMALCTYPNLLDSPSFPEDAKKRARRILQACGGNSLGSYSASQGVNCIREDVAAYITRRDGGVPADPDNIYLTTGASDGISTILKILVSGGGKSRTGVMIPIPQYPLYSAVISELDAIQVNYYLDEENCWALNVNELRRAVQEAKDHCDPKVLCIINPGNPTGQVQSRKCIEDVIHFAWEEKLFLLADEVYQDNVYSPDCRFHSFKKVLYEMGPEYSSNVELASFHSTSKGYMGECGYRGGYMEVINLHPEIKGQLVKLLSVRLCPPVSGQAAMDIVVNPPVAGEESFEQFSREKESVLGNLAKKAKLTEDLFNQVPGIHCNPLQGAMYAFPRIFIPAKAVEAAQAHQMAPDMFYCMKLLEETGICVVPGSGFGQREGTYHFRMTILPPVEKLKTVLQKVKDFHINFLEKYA
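Fluorescence of coupled pyruvate oxidase/HRP/Amplex Red system (50uM Amplex, 30 min, dark) reports pyruvate formed by GPT2. Enzyme reaction: 10ng/uL GPT2, 2mM L-alanine, 250uM a-KG, 30 min room temperature, pH 7.5; 50uM AOA control.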
SNCA expr inhib: reduces expression of the alpha-synuclein gene | HEK-293 SNCA-luciferase knock-in, luminescence, 24 h | Potency, µM (titrated, usually from 57.2 µM), for the others: at the top dose activity change, negative = inhibition, hits mostly inhibitors | 0.17% of 140,000 active;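 further: potency means the concentration at half of the fitted maximal effect; plate controls were DMSO cells for no effect and cell-free wells for full effect; nearly all actives have a fitted effect of over 45% in size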
IP6K1 conf: confirmation of human IP6K1 inhibitors. Potency, µM (top dose mostly 49 µM), without a hit: at the highest dose activity change, negative = inhibition, actives largely listed as inhibitors. AID 1645852. shares compounds with IP6K1 inhibitor. recombinant IP6K1 kinase, ADP-Glo luminescence, 2 h. 13% of 1,200 active; further: potency means the concentration at half of the fitted maximal effect; nearly all actives have a fitted effect of over 65% in size
* marks the source's active call; other numbers are inactive results; i = inactive; ? = inconclusive; nt = no result given; ! = repeats disagree; [ ] = dose if it differs, or a comment. Unless noted, the call rests on the fitted dose curve; in most records, active means well fitted curve in the direction sought with a large enough effect; inconclusive means small, poorly fitted or top-dose-only effect, or another doubt; inactive means no such curve, though single readings can be large; an effect the other way counts as inactive or inconclusive. Unless noted, on the % scale 0 is the no-effect control and ±100 the full control effect.

SMILES | IP6K1 inhibitor | SNCA viab count | GPT2 inhibitor | SNCA expr inhib | IP6K1 conf
COc1ccc(CN(C)Cc2cccs2)cc1OCC(O)CN1CCN(C)CC1 (configuration not stated) | 18 | -16% | i | -1% | nt
Cc1cc(-c2nc3ncccc3[nH]2)c(C)[nH]1 | 8 | -3%[87.6 µM] | -4%[88.5 µM] | 151%[87.6 µM] | nt
COc1ccc(-c2cc(C[C@@H]3CC[C@H](O)[C@@H](CNCc4ccccc4OC)O3)no2)cc1 | 9 | -14%[87.6 µM] | -4%[88.5 µM] | -12%[87.6 µM] | nt
O=C(CCn1cnc2onc(-c3ccc(F)cc3)c2c1=O)N1CCN(c2ccccc2)CC1 | 22 | 2% | nt | -17% | nt
COc1ccc(C(=O)N2CCc3nc(C4CC4)nc(-c4ccc(OC)cc4)c3C2)cc1 | -11 | -21% | i | -13% | nt
CC(=O)NCC(=O)N1C2CCC1c1cc(Nc3ncc(C(F)(F)F)c(NC4CCC4)n3)ccc12 (configuration not stated) | -18 | ? | 1% | nt | nt
CCOC(=O)c1ccc(NC(=O)CSc2nccn2-c2cc(C)cc(C)c2)cc1 | -27* | 0% | nt | -11% | ?
O=C(Nc1ccc(Br)cc1)c1cc(S(=O)(=O)NC2CCCC2)ccc1F | -35* | -3% | nt | 7% | -11%
Cn1ncc2c(C(=O)NCc3cccs3)cc(-c3ccsc3)nc21 | -18 | -17% | i | -10% | nt
Cc1nn(-c2ccccc2)c2c1C(C)N(C1CCN(C(=O)Nc3ccc(Cl)cc3)C1)C2=O (configuration not stated) | -14 | nt | nt | nt | nt
CCOC(=O)c1cnc2ccc(C(=O)OC)cc2c1Nc1ccc(N2CCOCC2)cc1 | 31 | ? | nt | ? | nt
Cc1ccc(Nc2ccnc(N3CCN(C(=O)Cc4ccc(F)cc4)CC3)n2)cc1 | -16 | -6% | i | 7% | nt
Cc1ccc(-c2cn3c(n2)CO[C@@H](CNCc2ccc(-c4ccccn4)cc2)C3)cc1 | 4 | -16%[87.6 µM] | -23%[88.5 µM] | 89%[87.6 µM] | nt
O=C(NCc1ccc(C(F)(F)F)cc1)C1CCN(C(=O)c2ccc(-c3cccs3)cc2)CC1 | -12 | nt | nt | nt | nt
Cc1ccnc2nc(NC(=O)c3ccccc3Cl)nn12 | -25* | -4% | nt | 76% | -2%
O=C1Nc2ccccc2CN(Cc2ccc(Cl)cc2)C12CCNCC2 | -3 | -26% | ? | -2% | nt
CC(C)N(Cc1ccccc1)C(=O)c1cc2ccc3cccnc3c2[nH]1 | 8 | -30% | nt | 48% | nt
CCn1nccc1C(=O)NCCn1ccn2nc(-c3ccc(C)c(C)c3)cc2c1=O | -6 | -29% | i | 23% | nt
COCCN1CCCC[C@]2(C[C@H](C(=O)O)[C@H](c3ccco3)N2C(=O)Cc2cccs2)C1=O | -25* | nt | nt | nt | ?
COc1cc(F)c(F)c(Nc2ccc(I)cc2F)c1NS(=O)(=O)C1(C[C@H](O)CO)CC1 | -6 | -20% | i | -16% | -15%
Cc1ccc(-c2cc(C(=O)NCc3ccc(C(F)(F)F)cc3)c3cnn(C)c3n2)c(C)c1 | 7 | -23% | i | ? | nt
CCN(CC)Cc1c(NC(=O)c2ccc(OC)cc2)sc2c1CCCC2 | -3 | -21% | nt | 42% | nt
CC1CCN(c2ccc(-c3cccc(N)c3)nn2)CC1 | -44* | -19% | 1% | 1.4µM* | ?
Cc1nn(-c2ccccc2)c2c1C(C)N(C1CN(C(=O)Cc3ccc(F)cc3)C1)C2=O (configuration not stated) | 10 | nt | nt | nt | nt
COc1ccc(NC(=O)C(=O)NCC2(c3ccccc3)CCCC2)c(OC)c1 | -27* | 4% | nt | 0% | -2%
SMILES | IP6K1 inhibitor | SNCA viab count | GPT2 inhibitor | SNCA expr inhib | IP6K1 conf
Fc1cccc(CN2CCNc3cc(Nc4ccccc4)ncc3C2)c1 | -5 | ? | i | 32%[87.6 µM] | nt
NC(=O)Cc1c[nH]c2ncc(-c3cccc(OC(F)(F)F)c3)cc12 | -27* | -16%[87.6 µM] | ? | -25%[87.6 µM] | ?
Cc1cc(C)cc(NC(=O)CSc2nc3c(cnn3-c3ccc(F)cc3)c(=O)[nH]2)c1 | -3 | -6% | nt | -15% | nt
CCN(CCCNC(=O)c1cc(Nc2ccc(OC)cc2OC)nc2ccccc12)c1cccc(C)c1 | -36* | -4% | nt | 3% | -2%
COc1ccc(N(CC(=O)NCc2ccc(C)cc2)S(=O)(=O)c2c(C)[nH]c(=O)[nH]c2=O)cc1 | -25* | 21% | nt | 91% | -12%
CCOC(=O)c1ccc(NC(=O)CSc2nc3cc4ccccc4cc3[nH]2)cc1 | -26* | -6% | nt | -2% | 15%
Cc1ccc(-c2cccc(CN3CCCC3C(=O)NC3CCC3)c2)cc1Cl (configuration not stated) | 22 | nt | nt | nt | nt
COc1ccc2c(c1)C(CN1CCN(CC(=O)OC(C)(C)C)CC1)=CC(C)(C)CO2 | 29 | nt | nt | nt | nt
CCC(C)(C)C(=O)NCc1cc2c(nc1OC)CN(C1CCCC1)C2=O | -30* | -6% | ? | -3% | 9%
COc1ccc(-n2c(=O)c3c(n2Cc2ccccc2)CN(CCCc2ccccc2)CC3)cc1 | -28* | ? | i | -6% | -11%
CCCCCn1c(CCCNC(=O)c2ccc(Cl)cc2)nc2ccccc21 | -39* | -6% | nt | -17% | -8%
O=C(NCCc1ccc(Cl)cc1)C1CCCN1Cc1ccc(-c2cncnc2)cc1 (configuration not stated) | 2 | -10% | i | ? | nt
O=C(c1ccc(N2CCCC(CO)C2)nc1)N1CCC(N2CCOCC2)CC1 (configuration not stated) | -35* | 7% | i[11.5 µM] | -1% | 13%
c1ccc(-c2cc3c(cn2)NCCN(Cc2ccsc2)C3)cc1 | -25* | 12%[87.6 µM] | -8%[88.5 µM] | -24%[87.6 µM] | -9%
CCCCN(Cc1ccccc1)S(=O)(=O)c1cc(Br)cc2c1N(C(C)=O)CC2 | -27* | 1% | nt | 24% | 10%
Cc1cccc2sc(N(CCN(C)C)C(=O)c3ccc4c(c3)OCCO4)nc12 | -35* | 6% | nt | -9% | 13%
Cc1ccc(S(=O)(=O)Nc2cccc(-c3cn4cccc(C)c4n3)c2)cc1 | -26* | -21% | nt | 29% | -2%
O=C(Nc1ccccc1F)c1ccc(-c2ccccc2)s1 | -30* | 18% | nt | 20% | -12%
O=C(O)CCn1cnc2onc(-c3ccccc3Cl)c2c1=O | -42* | 18% | nt | 1% | -12%
FC(F)(F)Oc1ccc(Nc2cnc3ccc(N4CCOCC4)nn23)cc1 | -17 | 4%[87.6 µM] | -24%[88.5 µM] | -51%[87.6 µM] | nt
CN(C(=O)C(=O)Nc1ccc2nc3n(c(=O)c2c1)CCCCC3)c1cccc(C(F)(F)F)c1 | -14 | -1% | nt | 2% | nt
O=C(O)c1ccccc1Nc1ccccc1 | nt | 0% | i | 21% | nt
COc1ccc(C(C)NC(=O)CN(c2cc(OC)ccc2OC)S(=O)(=O)c2ccccc2)cc1 (configuration not stated) | -8 | 2% | nt | -10% | nt
COc1ccccc1C(=O)Nc1ccc(S(=O)(=O)Nc2nc(C)cc(C)n2)cc1 | -29* | -18% | nt | 33% | ?
CCOCCCNC(=O)c1ccc2c(c1)NC(=O)C(CS(=O)(=O)Cc1ccc(F)cc1Cl)N2 (configuration not stated) | -43* | 5% | nt | 4% | 9%
